# From PubChem
# TPT1 inhibitor = Candida albicans TPT1 enzyme inhibitors, primary screen, biochemical, fluorescence polarization; tRNA 2'-phosphotransferase TPT1 (Candida albicans SC5314); recombinant caTPT1, FP RNA substrate dephosphorylation; inhibition, % at 5 µM; 300,000 compounds, 0.81% hits;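 active means inhibition above the mean of all tested compounds plus 3 SD, set per screening campaign, cut at about 24% in these data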;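 further: plate controls were DMSO alone for no effect and ferristatin control at 100 nM for full effect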
# IDE inh = human IDE inhibitors in live cells, primary screen, fluorescence polarization, HEK cells, FAbetaB substrate. Insulin-degrading enzyme (Homo sapiens), P14735. FAbetaB cleavage. inhibition, % at 5.59 µM. 320,000 compounds, 0.41% hits. AID 434962, 2010;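 active means percent inhibition above the average of all tested compounds plus 3 SD, set per screening campaign, cut at about 16% in these data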;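 further: IDE supplied by intact live HEK cells; FP after avidin binding of uncleaved biotin substrate so inhibition keeps polarization high; 0% = DMSO wells and 100% = 60 µM reference IDE inhibitor Ii1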
# Rpn11 block = Rpn11 (PSMD14) deubiquitinase inhibitors, primary screen, biochemical, fluorescence polarization, uHTS; 26S proteasome non-ATPase regulatory subunit 14 (Homo sapiens), O00487; human 26S proteasome, Ub4-pepOG fluorescence polarization; 20S core pre-blocked with epoxomicin; inhibition, % at 20 µM; 360,000 compounds, 0.59% hits; AID 588493, 2011;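 active means inhibition at 20 µM, scaled to each plate's controls, above about 33%, limit read from the data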
# Target sequence (O00487 whole entry, looked up): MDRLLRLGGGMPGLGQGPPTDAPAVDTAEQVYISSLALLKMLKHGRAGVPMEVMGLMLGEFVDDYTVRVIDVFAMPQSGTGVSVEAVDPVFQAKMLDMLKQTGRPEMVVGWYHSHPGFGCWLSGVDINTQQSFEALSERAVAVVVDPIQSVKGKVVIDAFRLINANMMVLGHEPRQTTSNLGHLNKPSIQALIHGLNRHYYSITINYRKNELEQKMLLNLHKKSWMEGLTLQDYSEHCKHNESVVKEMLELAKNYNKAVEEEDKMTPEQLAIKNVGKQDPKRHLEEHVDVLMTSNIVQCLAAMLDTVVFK
# IDE act = human IDE activators in live cells, primary screen, fluorescence polarization, HEK cells, FAbeta-B substrate; FAbeta-B cleavage; 0% vehicle, 100% cell-free pure enzyme wells; Insulin-degrading enzyme (Homo sapiens), P14735; activation, % at 5.96 µM; AID 493087, 2011; 340,000 compounds, 0.073% hits;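 active means activation above the mean of all tested compounds plus 3 SD, set per screening campaign, cut at about 17% in these data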
# Calb FLC = C. albicans growth inhibition with fluconazole, primary screen, CaCi-2 strain, Alamar Blue fluorescence; AID 1979, 2009; C. albicans CaCi-2 (fluconazole-resistant clinical isolate) + fluconazole, 48 h; growth inhibition, % (concentration not given with the values); 300,000 compounds, 0.57% hits;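 active means growth inhibition above about 58% in most replicates, limit read from the data, passing the limit was not always enough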;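 further: all wells also contain fluconazole at 8 µg/ml as a sub-toxic cotreatment; 0% = median of DMSO wells and 100% = median of geldanamycin control wells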
# Rin1-Abl PPI inh = inhibitors of Rin1-Abl protein binding, primary screen, biochemical, TR-FRET; Tyrosine-protein kinase ABL1 (Homo sapiens) + Ras and Rab interactor 1 (Homo sapiens), …; inhibition, % at 7.35 µM; 360,000 compounds, 0.4% hits; in the data active means inhibition above about 5%, passing the limit was not always enough
# caTPT1 confirm = Candida albicans TPT1 inhibitors, confirmation, biochemical, fluorescence polarization, triplicate; shares compounds with TPT1 inhibitor; recombinant caTPT1, RNase T1 coupled; inhibition, % at 5 µM; 2,400 compounds, 74% hits;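 active means inhibition above the primary screen limit, the mean inhibition of all tested compounds plus 3 SD, cut at about 25% in these data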
# RNase T1 counter = RNase T1 inhibitors, counter-screen for TPT1 inhibitor project, biochemical, fluorescence polarization; RNase T1 cleavage, 1536-well; inhibition, % at 5 µM; 2,400 compounds, 83% hits; AID 2153, 2009; shares compounds with TPT1 inhibitor;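 active means inhibition above the solvent-only control well mean plus 3 SD, limit set per screening run, cut at about 23% in these data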;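 further: plate controls were DMSO wells with enzyme for no effect and wells without RNase T1 for full effect; inhibitors block cleavage so intact labeled substrate keeps polarization high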
# Target sequence (P00651 whole entry, looked up): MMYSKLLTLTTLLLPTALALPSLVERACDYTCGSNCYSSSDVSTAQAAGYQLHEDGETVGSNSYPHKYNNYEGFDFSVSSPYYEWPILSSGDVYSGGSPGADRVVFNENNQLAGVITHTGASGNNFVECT
# IDE inh confirm = human IDE inhibitors in live cells, confirmation, fluorescence polarization, HEK cells, FAbetaB substrate; inhibition, % at 5.59 µM; FAbetaB cleavage; shares compounds with IDE inh; 1,200 compounds, 51% hits; AID 435028, 2010;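 active means mean inhibition across triplicate wells above the cutoff set by the earlier primary insulin-degrading enzyme screen, cut at about 16% in these data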;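 further: 0% = DMSO wells and 100% = 60 µM reference IDE inhibitor Ii1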
# HEK cytotox = cytotoxicity in HEK cells, cytotoxicity control for IDE inhibitor project, cell-based, luminescence | shares compounds with IDE inh | HEK293 cytotoxicity, ATP luminescence | inhibition, % at 5.59 µM | 1,200 compounds, 28% hits; in the data active means inhibition above about 22%;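 further: 0% = vehicle wells and 100% = reference cytotoxic drug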
# Numbers without * were called inactive; ? = inconclusive; . = no result given; + = active, no number. Shown are actives, neighbours in structure and some others; about 2.3% of the full set was active somewhere.
SMILES,TPT1 inhibitor,IDE inh,Rpn11 block,IDE act,Calb FLC,Rin1-Abl PPI inh,caTPT1 confirm,RNase T1 counter,IDE inh confirm,HEK cytotox
O=C1/C(=C/c2ccc(O)cc2)SC(=S)N1CC1CCCO1 (configuration not stated),74.9*,87.3*,.,-118.8,20.1,-3.6,80.8*,82.9*,166.8*,12.3
CN(C)c1ccc(/C=C/C(=O)c2cccc(Br)c2)cc1,99.3*,106.7*,.,-172.3,-23.4,-0.3,97.3*,94.5*,110.2*,25.7*
Cc1ccc(Cl)cc1NC(=O)N(C)CCO,-0.6,5.9,-2.7,4.7,17.4,1.9,.,.,.,.
COCCCNC(=O)Cc1c(C)c2c(cc(C)c3c(C(C)(C)C)coc32)oc1=O,-1.2,1.6,-4.2,0.1,7.3,-1.3,.,.,.,.
Cc1ccc(S(=O)(=O)c2c(C)nn(C(C)(C)C)c2OC(=O)c2ccco2)cc1,-0.7,-1.4,-1.8,4.0,31.5,2.8,.,.,.,.
CCc1cc(C(=O)Cc2cnn(-c3ccccc3)c2)c(O)cc1O,0.2,-4.2,3.1,1.1,5.8,-2.3,.,.,.,.
O=C(C[C@@H]1C/C=C/CC[C@H](Cc2ccc(F)cc2)C(=O)OCCNC1=O)N[C@H](CO)Cc1ccccc1,.,-0.9,0.7,7.3,.,0.6,.,.,.,.
CCS(=O)(=O)c1nn2c(N)c(/C=C3/C=CC(=O)C(OC)=C3)c(=O)nc2s1,34.8*,23.6*,.,-94.9,-1.9,0.0,86.1*,91.7*,157.3*,12.7
O=C(NCc1ccccc1)c1ccc(Br)cc1Br,-0.1,3.8,4.2,3.5,-3.8,-4.0,.,.,.,.
N#C/C(=C/c1ccc(N2CCCCC2)o1)C(=O)Nc1ccc(Cl)cc1,186.8*,71.4*,.,-72.2,-0.2,-0.5,191.5*,173.8*,63.6*,33.7*
CCCc1nc2c3ccccc3ccn2c1CC(C)(C)C,.,.,-8.6,.,.,2.8,.,.,.,.
C=CCN1C=CC(=C/C=C(/C#N)C(=O)OCC)C=C1,175.8*,43.5*,.,-43.4,4.4,-30.4,186.8*,173.3*,63.1*,11.3
COc1cc(OC)c(OC)cc1/C=C1\Oc2cc(OCC(=O)N3Cc4ccccc4C[C@H]3C(=O)O)ccc2C1=O,73.4*,61.9*,.,-94.5,13.3,-6.7,80.7*,84.5*,105.5*,0.5
N#C/C(=C/c1ccc(N2CCOCC2)o1)c1nc2ccccc2[nH]1,180.1*,35.5*,.,-157.4,.,-53.5,163.9*,151.7*,26.0*,28.5*
NC(=O)N/N=C/c1ccc(-c2ccc([N+](=O)[O-])cc2)o1,13.1,0.7,5.2,4.8,11.0,-4.7,.,.,.,.
CC(=O)c1sc(N/N=C\c2cccc(Br)c2)nc1C,67.3*,40.0*,.,-76.3,14.6,-1.8,77.7*,80.6*,105.5*,14.7
CCOc1ccccc1C(=O)NCC(=O)NNC(=O)CN(C)S(=O)(=O)c1ccc(Cl)cc1,-0.3,3.2,-1.7,-2.9,0.2,0.4,.,.,.,.
O=C1N(c2ccccc2)C(c2ccc(Cl)cc2)N2CCCN12 (configuration not stated),-0.7,-3.6,-1.1,-2.6,?,2.1,.,.,.,.
N#C/C(=C\c1ccc(N2CCOCC2)o1)C(=O)Nc1ccc(O)cc1,+,58.6*,.,.,38.6,-23.5,194.2*,176.2*,65.6*,14.1
COc1cc(/C=C2\Oc3cc(O)ccc3C2=O)ccc1O,46.9*,62.4*,.,-89.0,-0.2,-4.9,51.0*,59.3*,143.3*,9.2
COc1cc(/C=C(\C#N)C(=O)c2c[nH]c3ccccc23)cc(OC)c1O,127.8*,38.3*,.,-107.7,25.3,0.2,155.8*,143.3*,159.2*,3.0
COc1cc(/C=C(\C#N)c2nc3ccccc3[nH]2)cc(OC)c1O,137.3*,92.0*,.,-93.8,21.2,-4.3,133.4*,124.4*,25.9*,7.7
Cc1cc(C)cc(CC(=O)N2CCC2(C)C(=O)NS(=O)(=O)Cc2ccccc2)c1 (configuration not stated),.,.,0.8,.,.,-1.1,.,.,.,.
CCN(CC)c1ccc(/C=C(/C#N)C(=O)NCc2ccccc2)o1,188.9*,103.3*,.,-104.2,3.6,-10.9,196.5*,180.3*,153.0*,5.8
COc1cc(/C=C(\C#N)c2nc3ccccc3n2C)cc(OC)c1O,82.7*,165.6*,.,-175.0,-1.7,-3.0,100.6*,101.2*,26.3*,2.0
SMILES,TPT1 inhibitor,IDE inh,Rpn11 block,IDE act,Calb FLC,Rin1-Abl PPI inh,caTPT1 confirm,RNase T1 counter,IDE inh confirm,HEK cytotox
N#C/C(=C\c1ccc(C(=O)O)cc1)c1ccccn1,-4.1,-2.1,-1.9,3.3,3.2,1.8,.,.,.,.
CC(=O)c1sc(N/N=C\c2ccc(Br)cc2)nc1C,71.1*,36.8*,.,-54.3,2.2,-1.9,82.0*,88.1*,75.8*,8.7
CCN(CC)c1ccc(/C=C(/C#N)C(=O)NC(C)C)o1,169.3*,26.8*,.,-31.7,-19.8,-12.5,186.0*,172.8*,30.4*,12.6
COCCn1c(SCC(=O)NCc2ccc(F)cc2)nc2ccccc21,-1.4,1.3,3.0,-1.2,10.1,1.6,.,.,.,.
COc1ccc(NC(=O)/C(C#N)=C\c2ccc(N3CCOCC3)o2)cc1,+,126.1*,.,-172.9,103.1*,-18.4,198.4*,177.4*,144.6*,18.2
CCCCN1C(=O)c2cccc3cc(O)cc(c23)C1=O,37.3*,20.5*,-8.2,-10.1,2.6,-3.0,42.0*,47.9*,27.6*,12.1
O=C1/C(=C\c2ccc(O)cc2)SC(=S)N1Cc1ccccc1,74.8*,76.8*,.,-90.9,20.5,-1.3,83.4*,84.4*,137.2*,11.5
C[C@@H]1CCCCO[C@H](CN(C)S(=O)(=O)c2cccs2)[C@@H](C)CN([C@H](C)CO)C(=O)c2cc(NC(=O)C3CCCCC3)ccc2O1,.,.,1.3,.,.,1.8,.,.,.,.
